The results in this text go back to PubChem BioAssay (NCI).

This is part of a sample that, as a whole, favours compounds with a hit. Of some 83,000 tested, about 20% had one in any assay.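 Note: values are percent growth. 100 is the growth of untreated cells, values between 100 and 0 indicate rising inhibition; between -100 and 0 indicates cell death.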 A number with no mark means an inactive call. Activity calls are given as the source filed them. Rule for the calls: active = growth percent below 10; inactive = the rest.

Holding throughout (test): NCI-60 one-dose screen, 48 h (100 = growth as untreated, 0 = no growth, -100 = all killed)
Holding throughout (details): 10 µM unless noted

The test system of assay [1] is SR leukemia.
Assay [2] relates to RPMI-8226 leukemia.
In assay [3] the test system is OVCAR-8 ovarian.
In assay [4] the test system is OVCAR-5 ovarian.
The test system of assay [5] is OVCAR-4 ovarian.
In assay [6] the test system is SK-OV-3 ovarian.
In assay [7] the test system is IGROV1 ovarian.
The subject of assay [8] is OVCAR-3 ovarian.
The test system of assay [9] is HS 578T breast.
In assay [10] the test system is NCI/ADR-RES ovarian.
Assay [11] deals with T-47D breast.
For assay [12], the system named is BT-549 breast.
The test system of assay [13] is MDA-MB-435 melanoma.
Assay [14] relates to SW-620 colon.
The subject of assay [15] is MCF7 breast.
In assay [16] the test system is HCT-116 colon.
Assay [17] relates to HCC-2998 colon.
Assay [18] concerns KM12 colon.

Regarding `COc1cc2c(cc1O)[C@@]1(C)[C@H](c3ccccc3Br)OC(=O)N1CC2`, the growth in assay [1] was 86.6%; in assay [2] it was 67.1%; in [3], 88.2%; in [4], 121%; in [5], 76.6%; in assay [6] it was 107%. The growth in assay [7] was 111%; in assay [8], 94.1%; in assay [9], 97.9%; in assay [10] it was 83.8%; in assay [11], 65.4%; in assay [12], 92.8%. The growth in assay [13] was 92.1%; in assay [14], 104%; in assay [15], 99.1%; in assay [16], 77.1%; in assay [17], 99%; in assay [18], 89.7%.
For the compound `COc1cc(Nc2ncccc2NC(=O)c2cn(Cc3cccc(Oc4ccccc4)c3)nn2)cc(OC)c1`, the growth is 40.8% in [1]; 71.6% in assay [2]; 87.8% in [3]; 107% in assay [4]; 92.7% in [5]; 96.2% in [6]. In addition, the growth in assay [7] was 99.3%; in assay [8], 85.3%; in assay [9] it was 79.3%; in assay [10], 76%; in [11] it was 65%; in assay [12] it was 85.5%. In addition, the growth is -6.08% (active) in assay [13]; 86.1% in [14]; 49.3% in assay [15]; 91.1% in assay [16]; 71.6% in assay [17]; 62.2% in assay [18].
For the compound `COc1ccc(NC(=O)c2cccc(C3CCc4c(cc(OC)c(OC)c4OC)O3)c2)cc1` (centres undefined), the growth is 5.23% (active) in assay [1]; -24.2% (active) in assay [2]; 35.1% in assay [3]; 64.8% in [4]; 53.1% in assay [5]; 26.8% in [6]. Further, the growth in [7] is 37.6%; in assay [8] it was 6.25% (active); in assay [9] it was 22%; in assay [10], 8.7% (active); in assay [11] it was 16%; in assay [12], 25.9%. Moreover, the growth in [13] is -10.5% (active); in assay [14] it was 29%; in [15], 11.3%; in assay [16] it was 14.6%; in assay [17], 50.7%; in [18], 18.2%.
For the compound `CC[C@]12C=CCN3CC[C@@]4(c5ccc(OC)cc5N(C)[C@H]4[C@@](O)(C(=O)OC)[C@@H]1OC(=O)CCCN1CCOCC1)[C@@H]32`, the growth was 111% in assay [1]; 96.2% in assay [2]; 104% in [3]; 114% in [4]; 108% in assay [5]; 111% in [6]. Also, the growth in assay [7] is 112%; in assay [8], 108%; in assay [9], 107%; in assay [10], 106%; in [11], 106%; in [12] it was 105%. Further, the growth in assay [13] was 100%; in assay [14], 105%; in [15] it was 103%; in assay [16], 101%; in [17], 109%; in [18] it was 107%.
On to `O=C(CN1C(=O)NC2NC(=O)NC21)N/N=C/c1ccc(Cl)cc1Cl` (centres undefined), for which the growth in [1] was 109%; in assay [2], 104%; in assay [3], 109%; in [4], 105%; in assay [5] it was 103%; in [6], 102%. Moreover, the growth in assay [7] was 103%; in assay [8], 104%; in assay [9], 103%; in assay [10], 104%; in assay [11], 110%; in assay [12], 98.9%. Also, the growth in assay [13] was 102%; in assay [14], 104%; in assay [15], 98%; in assay [16], 101%; in assay [17], 110%; in assay [18] it was 105%.
Turning to `CCN(CC)CCCC(C)Nc1ccc2cc(OC)ccc2n1` (centres undefined), the growth was 120% in assay [1]; 97% in assay [2]; 99.8% in assay [3]; 109% in assay [4]; 62% in assay [5]; 113% in assay [6]. Also, the growth in assay [7] is 105%; in assay [8], 98.8%; in [9], 99.9%; in [10], 108%; in [11], 103%; in [12], 107%. The growth is 104% in [13]; 94.4% in assay [14]; 84.2% in [15]; 102% in [16]; 101% in [17]; 93.2% in [18].
`COc1cc(N2C(=O)[C@H](c3ccccc3)C2c2ccc(SC)cc2)cc(OC)c1OC` (some centres undefined): the growth in [1] is -5.24% (active); in [2] it was -9.2% (active); in [3] it was 4.09% (active); in assay [4], 56.8%; in assay [5], 48.6%; in [6], 8.14% (active). Also, the growth is 13.7% in assay [7]; 8.73% (active) in assay [8]; 20.6% in assay [9]; 9.89% (active) in [10]; 61.9% in assay [11]; -6.28% (active) in assay [12]. For the same compound, the growth in assay [13] is -23.7% (active); in [14] it was 25.2%; in assay [15], 6.93% (active); in [16], 0.933% (active); in assay [17] it was 12.6%; in [18] it was 10.2%.
For `O[C@@H](c1cc(C(F)(F)F)nc2c(C(F)(F)F)cccc12)[C@H]1CCCCN1`, the growth is 8.64% (active) in assay [1]; 68.9% in assay [2]; 76.7% in assay [3]; 77.7% in assay [4]; 62.6% in [5]; 82.7% in [6]. Further, the growth was 51.7% in assay [7]; 63.1% in assay [8]; 58.2% in [9]; 61.9% in [10]; 43.1% in assay [11]; 66.1% in assay [12]. For the same compound, the growth is 73.1% in [13]; 73.7% in [14]; 36.3% in assay [15]; 36.1% in assay [16]; 80.5% in assay [17]; 50.1% in assay [18].
